# Experimental data: PubChem BioAssay (NCI)
# Compounds without any hit were thinned out: in the full panel of roughly 83,000, 20% have a hit.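 Results are percent growth after 48 hours of single-concentration exposure. 100 means growth as in untreated cells, lower positive values show inhibition; negative values down to -100 show cell death.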 A number with no mark means an inactive call. The source made the active and inactive calls. How the source made its calls: active means growth percent below 10; inactive means the rest.
# What was measured:
# Assay in all cases: NCI-60 one-dose screen, 48 h (100 = growth as untreated, 0 = no growth, -100 = all killed)
# Details in all cases: 10 µM unless noted
# [1] = test system: SR leukemia
# [2] = test system: OVCAR-8 ovarian
# [3] = test system: OVCAR-5 ovarian
# [4] = test system: OVCAR-4 ovarian
# [5] = test system: SK-OV-3 ovarian
# [6] = test system: IGROV1 ovarian
# [7] = test system: OVCAR-3 ovarian
# [8] = test system: NCI/ADR-RES ovarian
# [9] = test system: T-47D breast
# [10] = test system: BT-549 breast
# [11] = test system: SW-620 colon
# [12] = test system: MCF7 breast
# [13] = test system: HCT-116 colon
# [14] = test system: HCC-2998 colon
# [15] = test system: KM12 colon
# [16] = test system: HS 578T breast
# [17] = test system: MDA-MB-435 melanoma
# [18] = test system: RPMI-8226 leukemia
Compound,growth [1],growth [2],growth [3],growth [4],growth [5],growth [6],growth [7],growth [8],growth [9],growth [10],growth [11],growth [12],growth [13],growth [14],growth [15],growth [16],growth [17],growth [18]
CCCCCCCSc1ncnc2[nH]ncc12,79.3%,86.9%,92%,96.7%,101%,81.7%,79.9%,84.6%,51.9%,88.4%,61.9%,81.7%,62.7%,119%,83.2%,,,
Cc1ccc(S(=O)(=O)NCCN2c3nc4ccccc4cc3Sc3cc4ccccc4nc32)cc1,73.7%,34.1%,85.6%,22.9%,53.3%,,83.7%,63.1%,62.5%,46.2%,87.7%,,70.5%,86.3%,165%,33.4%,105%,
CN(C)c1ncnc2c1ncn2C1CCCCO1 (stereo not drawn),87.7%,107%,104%,104%,107%,112%,113%,108%,105%,101%,106%,96.6%,104%,96.7%,112%,,111%,
O=C(c1ccccc1)C(CN1CCCCC1)c1ccccc1 (stereo not drawn),-3.65% (active),15.6%,32.5%,39.7%,107%,56%,14.9%,12.6%,34.9%,83.8%,-82.6% (active),0.432% (active),,89%,14.4%,,23.9%,
COc1cccc(C=Nc2cc(C(C)C)c(O)cc2C)c1O,113%,98.8%,101%,101%,89.2%,111%,100%,104%,51.7%,101%,105%,92.5%,99.1%,115%,109%,,,
CC[C@@H](C)/C=C(C)/C=C/C(O)=C1\C(=O)N[C@@H](Cc2ccc(OC(=O)[C@@](OC)(c3ccccc3)C(F)(F)F)cc2)C1=O,62.6%,103%,120%,,112%,,67.8%,49.6%,113%,88.8%,96.7%,99.8%,,,91.1%,67.8%,101%,
CN(C)CCCN=c1cc2c(=O)n(CCCN(C)C)c(=O)c3c(NCCCN(C)C)cc4c(O)n(CCCN(C)C)c(=O)c1c4c3-2,6.3% (active),5.35% (active),0.732% (active),,-4.23% (active),-24.6% (active),-39.1% (active),52.2%,-1.16% (active),37%,-14.6% (active),0.771% (active),-29.7% (active),13.8%,3.01% (active),-11.2% (active),-52.8% (active),
O=C(CC1Sc2ccccc2NC1=O)NNc1cccc(Cl)c1Cl (stereo not drawn),61%,82.7%,80.6%,88.1%,70.2%,82.1%,81.7%,96.7%,73%,89.1%,87.3%,92.4%,,88.5%,82.7%,,95.4%,
CN(C)CCC(=O)Nc1ccc(-n2cc(-c3cccc(NC(=S)Nc4cccc(-c5cn(-c6ccc(NC(=O)CCN(C)C)cc6)nn5)c4)c3)nn2)cc1,25.9%,97.3%,113%,,115%,85.5%,94.6%,113%,69.1%,81.6%,17.4%,5.07% (active),26.7%,101%,56.3%,137%,110%,
O=c1[nH]c(N2CCC(Cc3ccccc3)CC2)nc2sc3c(c12)CCCC3,109%,96.3%,107%,110%,101%,106%,106%,96.6%,96.6%,109%,101%,98.1%,104%,103%,100%,,102%,
COc1ccc(C2=NN(C(N)=S)C(c3ccc4c(c3)OCO4)C2)cc1 (stereo not drawn),4.75% (active),20.9%,75.1%,,33.8%,-22% (active),-21.5% (active),5.5% (active),36.7%,-2.03% (active),1.46% (active),10.5%,1.71% (active),-24.7% (active),2.57% (active),-13% (active),3.04% (active),
COc1ccc(C(=O)COc2cccc(/C=C3\COc4ccc5ccccc5c4C3=O)c2)cc1,35%,36.9%,98.3%,28.1%,95.7%,,64%,46.5%,32%,1.54% (active),27.8%,16.1%,59.2%,63.9%,67.8%,88%,64.8%,
Cc1cc(Cl)ccc1Nc1nc(C(F)(F)F)ccc1C(=O)N/N=C/c1ccc(Cl)cc1,-37.5% (active),11.2%,6.57% (active),0.502% (active),-15.4% (active),,1.27% (active),4.33% (active),-0.161% (active),-7.4% (active),9.53% (active),2.27% (active),-38.8% (active),-13.3% (active),6.03% (active),,37.1%,
CCCCCc1c(C)[nH]c(/C=C2\N=C(c3ccc[nH]3)C=C2OCc2ccccc2)c1C,-26.1% [100 µM] (active),-64.2% [100 µM] (active),-98% [100 µM] (active),-89.3% [100 µM] (active),-97.1% [100 µM] (active),-66% [100 µM] (active),-89% [100 µM] (active),-48.5% [100 µM] (active),-77.7% [100 µM] (active),,-34.7% [100 µM] (active),-73% [100 µM] (active),-94.7% [100 µM] (active),-87.8% [100 µM] (active),-80.9% [100 µM] (active),,-93.9% [100 µM] (active),
COc1ccc2c3c(ccc2c1)C(=O)/C(=C\O)CC3,94.6%,97.4%,107%,100%,91.6%,111%,99.6%,96.3%,80.8%,105%,105%,102%,88.1%,104%,99.5%,,111%,
c1ccc(-c2oc(-c3ccccc3)c3ccccc23)cc1,56.8%,102%,112%,,116%,109%,124%,96.5%,101%,96.5%,109%,122%,108%,107%,105%,97.7%,107%,
C=C1CCC2C3(C)COC(c4ccccc4)OC3CCC2(C)C1C/C=C1/C(=O)OCC1OC(C)=O (stereo not drawn),78.2%,41.9%,120%,82.3%,131%,86.8%,100%,61.3%,71.1%,103%,41.4%,24.9%,24.9%,107%,84.4%,,88.6%,
O=C1NC(=O)/C(=C/c2ccc(Cl)cc2Cl)N1,93%,101%,106%,97.4%,98.9%,106%,105%,106%,90.9%,104%,102%,95.3%,114%,102%,103%,,116%,
CC1CN(CC(O)c2ccc(Br)cc2)CCO1 (stereo not drawn),92.3%,96.2%,103%,116%,112%,,107%,108%,107%,106%,109%,105%,,103%,107%,,121%,
Cc1cc2c(cc1C)[n+](Cc1ccc3ccccc3c1)cn2Cc1ccc2ccccc2c1,-50.6% (active),-79% (active),-87.1% (active),-76% (active),-27% (active),,-94.2% (active),80.7%,-56.4% (active),-86.9% (active),-84.1% (active),-67.7% (active),-96.4% (active),-69.6% (active),-85.3% (active),,-82.8% (active),
O=c1c2c(=NCCCN3CCCC3)cc3c(=O)n(CCCN4CCCC4)c(=O)c4c(NCCCN5CCCC5)cc(c(O)n1CCCN1CCCC1)c2c4-3,3.03% (active),5.37% (active),-0.86% (active),,-6.65% (active),-30.3% (active),-21.8% (active),51.1%,-6.25% (active),-29.9% (active),-3.24% (active),0.241% (active),2.72% (active),-43.1% (active),0.818% (active),-16.5% (active),-62.4% (active),
O=C(O)c1ccc2cccnc2c1O,5.47% (active),13.6%,24.2%,17.7%,-10.7% (active),5.01% (active),1.49% (active),-1.54% (active),10.3%,-16.5% (active),26.1%,,2.32% (active),10.2%,15.1%,,10.1%,
O=C1/C(=C/c2ccccc2O)C(=S)SN1Cc1ccco1,-9.87% (active),,102%,105%,98.8%,,111%,110%,54.2%,93.5%,108%,15.7%,87.1%,108%,69.5%,104%,56.4%,
O=C(/C=C/c1cccc(O)c1)c1cccc(-n2cc(-c3ccccc3)[nH]c2=O)c1,,9.12% (active),-9.18% (active),20.2%,106%,-30.5% (active),-28% (active),3.96% (active),21.1%,7.56% (active),-32.1% (active),6.52% (active),-67.7% (active),-44.2% (active),-73.3% (active),46%,33.8%,-45.4% (active)
Cc1ccc2nc(-c3ccc(N(C)C)c(Br)c3)cn2c1,,93.8%,92.6%,115%,94.4%,-8.76% (active),103%,78.2%,109%,71.4%,100%,76.8%,33%,100%,95.4%,83.2%,63.4%,71%
O=C1/C(=C/c2cccc(Cl)c2)CCc2ccccc21,,91.1%,111%,100%,114%,94%,104%,100%,101%,102%,56.4%,50.5%,93%,102%,87.9%,110%,96.6%,22.3%
COc1ccc(/C=C/C(=O)c2cccc(NS(C)(=O)=O)c2)cc1,-10.2% (active),,94.9%,81.5%,110%,7.92% (active),78.1%,85.2%,70.6%,105%,50.5%,50.4%,21%,111%,38.5%,83.2%,90%,
O=C(Oc1cccc2ccccc12)c1ccccc1C(=O)c1ccccc1,3.67% (active),91.7%,102%,,,,65.6%,90.4%,87.4%,99.7%,99.4%,109%,,103%,92.2%,93.5%,73.5%,
CC(=O)O[C@H]1CC[C@@]2(C)C(=CC[C@@H]3[C@@H]2CC[C@]2(C)C(c4cccnc4)=CC[C@@H]32)C1,30.8%,,95.6%,47.2%,76.7%,62.6%,70.3%,45.4%,47.2%,63.4%,76.4%,46%,,65.1%,53.7%,-7.37% (active),34.5%,
